Where a chain is given by its changes, count along the chain named.
Key:
Assay in all cases: protein-binding microarray (PBM); PBM: ~300 nM protein, 6 mM HEPES pH 7.8, 80 mM KCl, 0.5 mM EDTA, 0.5 mM EGTA, 6% glycerol, 35 ng/ul poly-dIdC, 1% milk, 1 h, room temperature; Ap Aiptasia and Nv Nematostella (sea anemones) / Co Capsaspora / Aq Amphimedon (sponge) / Dm Drosophila / Hu human; RHD is the Rel homology domain; high values mean tight binding
Settings in all cases: dsDNA, one strand shown
GST-Ap-NF-kB RHD = target: T1, GST-Ap-NF-kB RHD (Exaiptasia pallida (Aiptasia), UniProt A0A913YAJ5 2-422)
T1 sequence: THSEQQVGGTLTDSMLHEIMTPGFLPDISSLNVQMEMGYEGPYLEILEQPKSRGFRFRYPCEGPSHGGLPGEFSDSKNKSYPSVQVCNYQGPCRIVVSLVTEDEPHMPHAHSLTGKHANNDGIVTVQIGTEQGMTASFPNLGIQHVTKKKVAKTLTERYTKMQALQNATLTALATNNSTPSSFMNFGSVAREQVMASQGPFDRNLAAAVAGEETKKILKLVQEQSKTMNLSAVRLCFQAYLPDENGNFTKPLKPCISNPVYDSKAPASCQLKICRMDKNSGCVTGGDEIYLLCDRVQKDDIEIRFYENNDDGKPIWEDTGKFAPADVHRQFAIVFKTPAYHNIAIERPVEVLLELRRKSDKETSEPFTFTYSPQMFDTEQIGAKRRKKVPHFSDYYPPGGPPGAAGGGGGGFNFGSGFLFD

[1] = target: T2, GST-Nv-NF-kB (Cys allele) (Nematostella vectensis, UniProt E5G601 2-411)
T2 sequence: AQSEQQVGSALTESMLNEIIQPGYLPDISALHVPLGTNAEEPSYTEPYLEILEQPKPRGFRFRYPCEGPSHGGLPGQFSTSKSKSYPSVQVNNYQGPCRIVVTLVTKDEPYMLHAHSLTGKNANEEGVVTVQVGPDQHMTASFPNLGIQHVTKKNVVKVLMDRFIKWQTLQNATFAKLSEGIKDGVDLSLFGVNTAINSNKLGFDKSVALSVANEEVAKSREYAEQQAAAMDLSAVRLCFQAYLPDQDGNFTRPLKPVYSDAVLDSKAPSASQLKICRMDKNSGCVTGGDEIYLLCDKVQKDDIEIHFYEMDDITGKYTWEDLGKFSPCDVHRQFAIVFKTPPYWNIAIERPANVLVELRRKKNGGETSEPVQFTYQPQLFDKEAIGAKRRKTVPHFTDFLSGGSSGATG

[2] = target: T3, GST-Nv-NF-kB (Ser allele) (Nematostella vectensis, UniProt A7UNT2 2-411)
T3 sequence: T2 sequence with Q21R, C66S, S207N, E215Q, V217A, E225K, A268E, D399E

GST-Co-NF-kB = target: T4, GST-Co-NF-kB (Capsaspora owczarzaki, UniProt F1ARL5 200-546)
T4 sequence: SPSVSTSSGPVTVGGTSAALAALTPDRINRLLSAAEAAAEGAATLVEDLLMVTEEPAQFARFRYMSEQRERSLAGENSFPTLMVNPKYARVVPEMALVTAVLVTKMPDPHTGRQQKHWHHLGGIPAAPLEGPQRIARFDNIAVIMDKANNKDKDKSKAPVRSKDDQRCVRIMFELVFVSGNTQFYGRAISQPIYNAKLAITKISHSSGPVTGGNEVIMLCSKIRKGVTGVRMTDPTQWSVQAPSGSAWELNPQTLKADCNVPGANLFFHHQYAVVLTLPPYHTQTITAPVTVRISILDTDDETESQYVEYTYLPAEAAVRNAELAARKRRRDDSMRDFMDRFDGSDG

GST-Aq-NF-kB = target: T5, GST-Aq-NF-kB (Amphimedon queenslandica, UniProt A9Y5G7 2-389)
T5 sequence: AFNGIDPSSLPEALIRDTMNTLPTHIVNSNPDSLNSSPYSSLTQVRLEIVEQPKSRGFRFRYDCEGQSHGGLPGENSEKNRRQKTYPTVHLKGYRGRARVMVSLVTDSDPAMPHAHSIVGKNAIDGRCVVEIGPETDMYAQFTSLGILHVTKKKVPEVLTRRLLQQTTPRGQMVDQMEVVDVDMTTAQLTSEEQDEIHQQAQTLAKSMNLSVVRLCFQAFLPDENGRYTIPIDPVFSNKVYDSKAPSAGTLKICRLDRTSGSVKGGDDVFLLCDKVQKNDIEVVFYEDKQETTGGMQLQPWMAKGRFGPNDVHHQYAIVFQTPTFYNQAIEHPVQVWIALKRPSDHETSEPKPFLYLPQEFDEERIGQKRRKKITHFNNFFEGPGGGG

GST-Hu-p50 = GST-Hu-p50 (Homo sapiens, UniProt P19838 7-356)
GST-Hu-p50, sequence (P19838 7-356): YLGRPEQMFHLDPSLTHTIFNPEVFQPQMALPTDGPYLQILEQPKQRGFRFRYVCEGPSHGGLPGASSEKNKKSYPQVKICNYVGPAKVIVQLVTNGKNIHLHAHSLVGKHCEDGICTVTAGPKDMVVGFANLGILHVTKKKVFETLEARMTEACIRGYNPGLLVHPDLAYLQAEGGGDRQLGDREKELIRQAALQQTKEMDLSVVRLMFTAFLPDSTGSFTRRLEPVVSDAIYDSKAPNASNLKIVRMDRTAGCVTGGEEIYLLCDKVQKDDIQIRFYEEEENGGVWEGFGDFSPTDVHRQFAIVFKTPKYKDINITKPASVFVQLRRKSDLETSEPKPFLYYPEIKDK

Row | Sequence | binding signal (GST-Ap-NF-kB RHD) [z-score] | binding signal [1] [z-score] | binding signal [2] [z-score] | binding signal (GST-Co-NF-kB) [z-score] | binding signal (GST-Aq-NF-kB) [z-score] | binding signal (GST-Hu-p50) [z-score]
1 | CCGATTAACATCACCATGGGAAATGATGTTAATCGGGTCTTGATTCGCTTGACGCTGCTG | 1.25 | 2.23 | 1.45 | 2.04 | 1.76 | 1.98
2 | CCGATTAACATCAGGGAAAGCTATGATGTTAATCGGGTCTTGATTCGCTTGACGCTGCTG | 2.11 | 3.99 | 3.57 | 2.65 | 3.54 | 2.53
3 | CCGATTAACATCAATGTGGGAAATGATGTTAATCGGGTCTTGATTCGCTTGACGCTGCTG | 1.32 | 2.75 | 2.53 | 2.85 | 1.55 | 1.92
4 | CCGATTAACATCATCCCGGGAAATGATGTTAATCGGGTCTTGATTCGCTTGACGCTGCTG | 1.98 | 2.94 | 2.26 | 3.63 | 2.23 | 1.36
5 | CCGATTAACATCAGGAAGCTCCCTGATGTTAATCGGGTCTTGATTCGCTTGACGCTGCTG | 1.2 | 1.37 |  |  | 3.72 | 1.33
6 | CCGATTAACATCAATTCCCATCCTGATGTTAATCGGGTCTTGATTCGCTTGACGCTGCTG | 1.57 | 2.99 | 2.59 | 1.43 | 1.94 | 1.57
7 | CCGATTAACATCAATTGGGAAAATGATGTTAATCGGGTCTTGATTCGCTTGACGCTGCTG | 1.52 | 2.96 | 4.08 | 2.47 | 1.4 | 2.04
8 | CCGATTAACATCAACTTTTTCCCTGATGTTAATCGGGTCTTGATTCGCTTGACGCTGCTG | 2.88 | 4.79 | 6.57 | 5.52 | 3.16 | 2.68
9 | CCGATTAACATCACACATGCCCCTGATGTTAATCGGGTCTTGATTCGCTTGACGCTGCTG | 1.13 | 1.37 | 1.04 | 1.12 | 1.68 | 1.36
10 | CCGATTAACATCAGTCCCACAGATGATGTTAATCGGGTCTTGATTCGCTTGACGCTGCTG | 1.45 | 1.55 |  |  | 1.95 | 2.52
11 | CCGATTAACATCAGGCAACTCCCTGATGTTAATCGGGTCTTGATTCGCTTGACGCTGCTG | 1.44 | 2.44 | 1.64 | 1.09 | 4.28 | 2.67
12 | CCGATTAACATCAGCACGGGAAATGATGTTAATCGGGTCTTGATTCGCTTGACGCTGCTG | 1.76 | 2.98 | 2.41 | 2.59 | 2.77 | 1.64
13 | CCGATTAACATCAAGGAAATTTCTGATGTTAATCGGGTCTTGATTCGCTTGACGCTGCTG |  |  |  |  | 1.71 | 1.21
14 | CCGATTAACATCAACGTGGGAAATGATGTTAATCGGGTCTTGATTCGCTTGACGCTGCTG | 1.56 | 2.36 | 1.77 | 2.91 | 1.71 | 1.29
15 | CCGATTAACATCACGGAAAATTCTGATGTTAATCGGGTCTTGATTCGCTTGACGCTGCTG |  |  |  |  | 1.15 | 
16 | CCGATTAACATCAAGTGGGAAAATGATGTTAATCGGGTCTTGATTCGCTTGACGCTGCTG | 1.71 | 4.11 | 4.29 | 2.91 | 2.08 | 2.66

Row | Sequence | binding signal (GST-Ap-NF-kB RHD) [z-score] | binding signal [1] [z-score] | binding signal [2] [z-score] | binding signal (GST-Co-NF-kB) [z-score] | binding signal (GST-Aq-NF-kB) [z-score] | binding signal (GST-Hu-p50) [z-score]
17 | CCGATTAACATCAAAGGGGCTACTGATGTTAATCGGGTCTTGATTCGCTTGACGCTGCTG | 2.79 | 3.08 | 2.12 |  | 3.2 | 3.13
18 | CCGATTAACATCACGGAAGTTCCTGATGTTAATCGGGTCTTGATTCGCTTGACGCTGCTG |  |  |  |  | 2.56 | 
19 | CCGATTAACATCACTCTTTTCCCTGATGTTAATCGGGTCTTGATTCGCTTGACGCTGCTG | 2.32 | 3.09 | 4.46 | 2.99 | 2.63 | 1.85
20 | CCGATTAACATCAACTTGGGAAATGATGTTAATCGGGTCTTGATTCGCTTGACGCTGCTG | 1.31 | 2.47 | 2.1 | 2.33 | 1.15 | 1.54
21 | CCGATTAACATCAGGGAAAGATATGATGTTAATCGGGTCTTGATTCGCTTGACGCTGCTG | 2.67 | 4.29 | 4.52 | 4.56 | 5.22 | 3.62
22 | CCGATTAACATCACGGTCTTTCCTGATGTTAATCGGGTCTTGATTCGCTTGACGCTGCTG |  |  |  |  | 2.62 | 
23 | CCGATTAACATCAGGATTATCCCTGATGTTAATCGGGTCTTGATTCGCTTGACGCTGCTG | 2.26 | 2.9 | 1.47 | 2.37 | 5.15 | 1.73
24 | CCGATTAACATCATGTACGGGAATGATGTTAATCGGGTCTTGATTCGCTTGACGCTGCTG | 1.13 | 2 | 1.46 | 2.7 | 3.27 | 1.26
25 | CCGATTAACATCAAAATTTCCAGTGATGTTAATCGGGTCTTGATTCGCTTGACGCTGCTG |  |  |  |  | 1.04 | 1.16
26 | CCGATTAACATCAAAGGGAATAGTGATGTTAATCGGGTCTTGATTCGCTTGACGCTGCTG | 2.26 | 2.76 | 2.94 | 1.98 | 2.54 | 1.25
27 | CCGATTAACATCAAAATTCCGGATGATGTTAATCGGGTCTTGATTCGCTTGACGCTGCTG |  |  |  |  | 1.54 | 
28 | CCGATTAACATCAAAATTTTCCGTGATGTTAATCGGGTCTTGATTCGCTTGACGCTGCTG |  |  |  |  | 1.74 | 1.66
29 | CCGATTAACATCAACGGTGGGAATGATGTTAATCGGGTCTTGATTCGCTTGACGCTGCTG | 1.12 | 1.46 | 1.15 | 2.19 | 2.42 | 1.41
30 | CCGATTAACATCAGAAATGCCCATGATGTTAATCGGGTCTTGATTCGCTTGACGCTGCTG |  |  |  |  | 1.69 | 1.76
31 | CCGATTAACATCAGCTATTTCCCTGATGTTAATCGGGTCTTGATTCGCTTGACGCTGCTG | 2.08 | 3.01 | 3.4 | 2.17 | 3.31 | 1.83
32 | CCGATTAACATCAATCTTTTCCCTGATGTTAATCGGGTCTTGATTCGCTTGACGCTGCTG | 2.35 | 4.39 | 5.52 | 3.98 | 3.34 | 2.99

Reference: PMC5700166
